This passage reports outcome and AC50 results from PubChem BioAssay (EPA / NIEHS).

Read-out in test [1]: Transforming Growth Factor (TGFB1), TGFB1 (gene 7040)
Nature of the test: LTEA_HepaRG_TGFB1: Life Technologies and Expression Analysis (LTEA) Assay for Transforming Growth Factor (TGFB1) Transporter using HepaRG (AID 2283533). The note with it: mRNA level, 48 h; actives raise or lower the signal. In short, it runs like this: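 Differentiated human HepaRG cells in serum-free induction medium were exposed in duplicate for 48 h to eight concentrations (top 100 uM, half-log steps, 0.5% DMSO). TGFB1 mRNA was quantified by qRT-PCR, normalized to ACTB, GAPDH, POLR2A, and fitted bidirectionally against DMSO.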

Read-out in test [2]: TIMP1, TIMP1 (gene 7076)
As to the kind of experiment: LTEA_HepaRG_TIMP1: Life Technologies and Expression Analysis (LTEA) Assay for TIMP1 using HepaRG (AID 2283534).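 Note: TaqMan qRT-PCR signal normalized to ACTB GAPDH and POLR2A housekeeping genes.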 To be noted: mRNA level, 48 h; actives raise or lower the signal. In short, it runs like this:
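Differentiated human HepaRG cells in serum-free induction medium were exposed 48 h to chemicals (8 half-log concentrations, top 100 uM, 0.5% DMSO). TIMP1 mRNA was quantified by TaqMan qRT-PCR, normalized to ACTB/GAPDH/POLR2A; bidirectional fit versus DMSO.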

Read-out in test [3]: Tumor necrosis factor receptor 1 (TNFRSF1A), TNFRSF1A (gene 7132)
Nature of the test: LTEA_HepaRG_TNFRSF1A: Life Technologies and Expression Analysis (LTEA) Assay for Tumor necrosis factor receptor 1 (TNFRSF1A) using HepaRG (AID 2283535). To be noted: mRNA level, 48 h; actives raise or lower the signal. In short, it runs like this: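 Differentiated human HepaRG cells were exposed in duplicate for 48 h in serum-free induction medium to eight concentrations (top 100 uM, half-log steps, 0.5% DMSO). TNFRSF1A mRNA was quantified by qRT-PCR, normalized to ACTB, GAPDH and POLR2A, then fitted bidirectionally against DMSO.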

Read-out in test [4]: Thyroid Hormone Responsive (THRSP), THRSP (gene 7069)
Nature of the test: LTEA_HepaRG_THRSP: Life Technologies and Expression Analysis (LTEA) Assay for Thyroid Hormone Responsive (THRSP) using HepaRG (AID 2283536). The note with it: mRNA level, 48 h; actives raise or lower the signal. In short, it runs like this:
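Differentiated HepaRG cells treated 48 h in serum-free induction medium with 8 half-log concentrations up to 100 uM (0.5% DMSO), duplicates. THRSP mRNA by TaqMan qRT-PCR normalised to ACTB, GAPDH, POLR2A; bidirectional fit versus DMSO.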

Read-out in test [5]: Cellular tumor antigen p53 (Homo sapiens) (UniProt P04637)
As to the kind of experiment: LTEA_HepaRG_TP53: Life Technologies and Expression Analysis (LTEA) Assay for Tumor Protein P53 (TP53) using HepaRG (AID 2283537). To be noted: mRNA level, 48 h; actives raise or lower the signal. In short, it runs like this: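 TP53 transcript measured by qRT-PCR, normalized to three housekeeping genes, after 48 h treatment of human HepaRG cultures with chemicals from 100 uM downward in half-log steps (0.5% DMSO vehicle, serum-free induction medium). Up- or down-regulation fitted against DMSO.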

Read-out in test [6]: UDP glucuronosyltransferase (UGT1A1), UGT1A1 (gene 54658)
As to the kind of experiment: LTEA_HepaRG_UGT1A1: Life Technologies and Expression Analysis (LTEA) Assay for UDP glucuronosyltransferase (UGT1A1) using HepaRG (AID 2283538). The note with it: mRNA level, 48 h; actives raise or lower the signal. In short, it runs like this:
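Readout is UGT1A1 transcript level by qRT-PCR, normalized to three housekeeping genes, after 48 h chemical treatment of HepaRG cells. Concentrations ran from 100 uM down in half-log steps with 0.5% DMSO, and gain or loss relative to DMSO was fitted.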

Read-out in test [7]: X-box binding protein 1 (XBP1), XBP1 (gene 7494)
Nature of the test: LTEA_HepaRG_XBP1: Life Technologies and Expression Analysis (LTEA) Assay for X-box binding protein 1 (XBP1) using HepaRG (AID 2283540). The note with it: mRNA level, 48 h; actives raise or lower the signal. In short, it runs like this:
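Differentiated human HepaRG cells in serum-free induction medium were exposed in duplicate for 48 h to eight half-log concentrations up to 100 uM in 0.5% DMSO. XBP1 mRNA was quantified by qRT-PCR, normalised to ACTB, GAPDH and POLR2A, with bidirectional fitting against DMSO.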

Test [8] can be described thus: LTEA_HepaRG_LDH_cytotoxicity: Cytotoxicity Assessment in the Life Technologies and Expression Analysis (LTEA) Assay (AID 2283563; active = hit-call score of the fitted dose curve at least 0.9, where 1 is the maximum). In short, it runs like this:
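Differentiated human HepaRG cells, plated 48 h beforehand, were switched to serum-free induction medium and exposed for 48 h to eight half-log concentrations (top 100 uM) in 0.5% DMSO. LDH was measured in spent medium; activity was fitted relative to DMSO vehicle.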

A short description of test [9]: TOX21_p53_BLA_p2_viability: Viability Assessment in the Tox21 HCT-116 p53 Agonism Beta-lactamase Assay, Phase 2 (AID 2283591; active = hit-call score of the fitted dose curve at least 0.9, where 1 is the maximum;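 note: compound exposure lasted 16 h at 37 °C; actives lower the ATP signal meaning cytotoxicity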). The method in brief:
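HCT116 p53-bla cells, 4000/well, dosed after 5 h plating (217-fold dilution of DMSO stocks) and incubated 16 h at 37C. Viability taken as cellular ATP by CellTiter-Glo luminescence after 30 min RT; signal loss marks cytotoxicity.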

Test [10] has as its target Cellular tumor antigen p53 (Homo sapiens) (UniProt P04637). As to the kind of experiment: TOX21_p53_BLA_p2_ratio: Tox21 HCT-116 p53 Agonism Beta-lactamase Assay, Ratio, Phase 2 (AID 2283592; active = hit-call score of the fitted dose curve at least 0.9, where 1 is the maximum). The method in brief: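 HCT116 cells carrying a p53-responsive beta-lactamase reporter were plated, incubated 5 h at 37C, then dosed with compounds in DMSO (217-fold dilution) for 16 h. CCF4-AM substrate was added for 2 h at room temperature; the 460/530 nm emission ratio gave gain-of-signal activity relative to DMSO.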

The nature of test [11]: TOX21_p53_BLA_p3_viability: Viability Assessment in the Tox21 HCT-116 p53 Agonism Beta-lactamase Assay, Phase 3 (AID 2283593; active = hit-call score of the fitted dose curve at least 0.9, where 1 is the maximum;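 note: cells exposed to compound for 16 h before reading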). The method in brief:
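HCT116 cells, 4000/well, dosed 5 h after plating by pin transfer (217-fold dilution from DMSO stock) and incubated 16 h at 37C, 5% CO2. Viability read as ATP luminescence with CellTiter-Glo after 30 min at room temperature.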

Test [12] deals with Cellular tumor antigen p53 (Homo sapiens) (UniProt P04637). Nature of the test: TOX21_p53_BLA_p3_ratio: Tox21 HCT-116 p53 Agonism Beta-lactamase Assay, Ratio, Phase 3 (AID 2283596; active = hit-call score of the fitted dose curve at least 0.9, where 1 is the maximum). In short, it runs like this: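 HCT116 p53-bla cells (4000/well) given compound in DMSO (217-fold dilution) after 5 h, incubated 16 h at 37C. CCF4-AM substrate 2 h at room temperature; 460/530 nm emission ratio, gain fitted against DMSO.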

Test [13] is described as follows: TOX21_p53_BLA_p4_viability: Viability Assessment in the Tox21 HCT-116 p53 Agonism Beta-lactamase Assay, Phase 4 (AID 2283597; active = hit-call score of the fitted dose curve at least 0.9, where 1 is the maximum;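 note: hits lower the luminescence signal meaning cytotoxicity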). The method in brief:
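HCT116 p53-bla cells (4000/well) rested 5 h at 37C, then received compounds in DMSO (217-fold dilution) for 16 h at 37C, 5% CO2. CellTiter-Glo was added after the CCF4-AM read, and luminescence was read after 30 min at room temperature.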

For test [14], the target named is Cellular tumor antigen p53 (Homo sapiens) (UniProt P04637). Nature of the test: TOX21_p53_BLA_p5_ratio: Tox21 HCT-116 p53 Agonism Beta-lactamase Assay, Ratio, Phase 5 (AID 2283599; active = hit-call score of the fitted dose curve at least 0.9, where 1 is the maximum). In short, it runs like this:
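HCT-116 p53-bla cells (4000/well) plated 5 h, dosed with compound (217-fold DMSO dilution) for 16 h at 37 C; CCF4-AM substrate 2 h at room temperature. Activity is the 460/530 nm emission ratio (405 nm excitation), fitted in gain-of-signal direction versus DMSO.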

Test [15] is described as follows: TOX21_p53_BLA_p5_viability: Viability Assessment in the Tox21 HCT-116 p53 Agonism Beta-lactamase Assay, Phase 5 (AID 2283600; active = hit-call score of the fitted dose curve at least 0.9, where 1 is the maximum). The method in brief:
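Cells were plated at 4000/well, rested 5 h at 37C, then given compounds in DMSO (217-fold dilution) for 16 h at 37C, 5% CO2. Following the CCF4-AM beta-lactamase read, CellTiter-Glo was added and luminescence was read after 30 min at room temperature.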

For test [16], the target named is Cellular tumor antigen p53 (Homo sapiens) (UniProt P04637). Nature of the test: TOX21_p53_BLA_p4_ratio: Tox21 HCT-116 p53 Agonism Beta-lactamase Assay, Ratio, Phase 4 (AID 2283601; active = hit-call score of the fitted dose curve at least 0.9, where 1 is the maximum). In short, it runs like this:
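HCT-116 p53 beta-lactamase reporter cells (4000/well) preincubated 5 h, then compound (217-fold dilution of DMSO stock) for 16 h at 37C. CCF4-AM substrate added 2 h at room temperature; 460/530 nm emission ratio fitted upward versus DMSO.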

Test [17] is described as follows: Tanguay_ZF_120hpf_YSE_legacy: (Legacy) Oregon State University Tanguay Lab 120 Hour Post-fertilization zebrafish Assay for Yolk Sac Edema (AID 2283634; active = hit-call score of the fitted dose curve at least 0.9, where 1 is the maximum). The method in brief: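 Tropical 5D wild-type embryos, dechorionated with pronase at 4 hpf, were exposed singly from 6 hpf to 120 hpf under static, sealed, dark conditions at 28C with 0.64% DMSO final. Yolk sac edema was scored present/absent by brightfield microscopy.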

Read-out in test [18]: UDP glucuronosyltransferase (UGT1A6), UGT1A6 (gene 54578)
As to the kind of experiment: LTEA_HepaRG_UGT1A6: Life Technologies and Expression Analysis (LTEA) Assay for UDP glucuronosyltransferase (UGT1A6) using HepaRG (AID 2283539). The note with it: mRNA level, 48 h; actives raise or lower the signal. The method in brief:
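Human HepaRG cells were dosed for 48 h in serum-free induction medium with 0.5% DMSO vehicle, eight-point half-log series from 100 uM, in duplicate. UGT1A6 mRNA was measured by qRT-PCR, normalized to ACTB, GAPDH, POLR2A, and fitted bidirectionally against DMSO.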

A short description of test [19]: Tanguay_ZF_120hpf_MORT_legacy: (Legacy) Oregon State University Tanguay Lab 120 Hour Post-fertilization zebrafish Assay for Mortality (AID 2283633; active = hit-call score of the fitted dose curve at least 0.9, where 1 is the maximum). The method in brief: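 Dechorionated Tropical 5D wild-type zebrafish embryos, one per well from 6 hpf, were statically exposed at 28C in the dark until 120 hpf (0.64% DMSO final). Mortality was scored as present/absent by brightfield microscopy, fitted positively versus DMSO.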

Test [20] is described as follows: ATG_XTT_Cytotoxicity: Cytotoxicity Assessment in the Attagene TRANS-FACTORIAL HepG2 Assay (AID 2283584; active = hit-call score of the fitted dose curve at least 0.9, where 1 is the maximum). In short, it runs like this: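 HepG2 human liver cells, transiently transfected with multiple GAL4-UAS reporter units, were dosed and read at 24 h by XTT as cell number. Loss of signal was fitted relative to DMSO negative control baseline.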

Broadly, the AC50 is the concentration giving half of the maximal activity seen.

Results filed as inconclusive are left out. The source made the active and inactive calls. Rule for the calls, unless noted: active = hit-call score of the fitted dose curve at least 0.9, where 1 is the maximum; inactive = score below 0.9.

Sequence of Cellular tumor antigen p53 (Homo sapiens) (P04637 whole entry, looked up): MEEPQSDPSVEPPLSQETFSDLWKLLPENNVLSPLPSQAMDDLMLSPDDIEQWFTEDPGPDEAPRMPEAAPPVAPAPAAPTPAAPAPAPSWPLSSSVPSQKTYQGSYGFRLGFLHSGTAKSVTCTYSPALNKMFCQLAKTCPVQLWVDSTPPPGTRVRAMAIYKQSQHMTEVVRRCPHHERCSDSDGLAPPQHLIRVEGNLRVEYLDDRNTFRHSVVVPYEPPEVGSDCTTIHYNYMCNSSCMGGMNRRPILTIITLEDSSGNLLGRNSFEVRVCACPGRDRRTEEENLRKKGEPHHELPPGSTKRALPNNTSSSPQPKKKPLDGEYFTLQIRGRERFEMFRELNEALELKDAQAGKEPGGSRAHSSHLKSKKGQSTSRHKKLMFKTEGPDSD

Consider `O=[N+]([O-])c1c(Cl)c(Cl)c(Cl)c(Cl)c1Cl`, for which the call in test [1], in test [2], in test [3], in [4], in [5] and in test [7] was inactive. Also, the call in test [8], in test [9], in [10], in test [11], in test [12] and in [13] was inactive. Besides, the result in [14], in [15], in [16] and in [17] was inactive. Further, in [6], the AC50 was 17.2 µM (active).
Turning to `O=C(NC(=O)c1c(F)cccc1F)Nc1ccc(OC(F)(F)C(F)OC(F)(F)F)c(Cl)c1` (stereo not given), the result in test [1], in [2], in test [3], in test [6], in [18] and in test [7] was inactive. For the same compound, the compound was called inactive in test [8], in [19] and in [17]. Further, the AC50 in test [4] was 6.25 µM (active).
`CNC(=O)CSP(=S)(OC)OC`: the compound was classed as inactive in [1], in test [2], in [3], in [4], in test [6] and in [7]. Moreover, the compound was classed as inactive in test [8] and in [17].
Regarding `CCS(=O)(=O)c1cccnc1S(=O)(=O)NC(=O)Nc1nc(OC)cc(OC)n1`, the call in test [20] was inactive.
For the compound `C#CCN1C(=O)COc2cc(F)c(N3C(=O)C4=C(CCCC4)C3=O)cc21`, the outcome in test [1], in [2], in test [3], in test [4], in test [7] and in [8] was inactive. The compound was classed as inactive in test [19] and in [17]. Besides, in [6], the AC50 was 1.95 µM (active).
Regarding `N#CN`, the compound was called inactive in test [1], in test [2], in test [3], in test [4], in test [6] and in test [18]. For the same compound, the compound was called inactive in test [7], in test [8], in [19] and in test [17].
